# Bioassay records: PubChem BioAssay, National Center for Advancing Translational Sciences (NCATS)
# A selection: hits, their analogues and other compounds. The true share with any hit is near 21%.
# Shiga inhibitor: A qHTS for Small Molecule Inhibitors of Shiga Toxin; Vero cells, Shiga toxin protein synthesis inhibition reporter; inhibition, % at 38.7 µM; 290,000 compounds, 9.2% hits; AID 2315, 2010; in the data active = inhibition mostly above about 28%, no sharp cut-off; inactive = mostly below about 43%; note: 0% is about no effect
# Pf growth 48h: Primary qHTS for delayed death inhibitors of the malarial parasite plastid, 48 hour incubation; P. falciparum luciferase growth in erythrocytes, 48 h; Potency, µM (highest dose often 28.7 µM), without a hit: at the highest dose activity change, negative = inhibition, hits mostly inhibitors; 310,000 compounds, 5.9% hits; AID 504832, 2011; note: potency is the fitted concentration of half-maximal effect; % is set by controls: 0 for no effect and ±100 for the full control effect
#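 Here the parasites carry a stable luciferase gene and grow inside erythrocytes in Albumax-based RPMI medium with compound for one erythrocytic cycle. Activity is scored as loss of luminescent signal.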
# HCMV antiviral: qHTS Assay for inhibitors of the human cytomegalovirus (HCMV); HFF cells, HCMV-luciferase reporter, 72 h; hits give low values; AID 1259415, 2018; 410,000 compounds, 4.5% hits; activity change, negative = inhibition, % at 57.5 µM; in the data active = activity change below about -60%; inconclusive = no clear call, values can overlap the other calls; inactive = above about -39%; note: % is set by controls: 0 for no effect and ±100 for the full control effect
#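 Steps: HFFs plated, 16 h 37C; compounds added; HCMV-luciferase added to MOI 1 PFU/cell; 72 h 37C; OneGlo reagent, 5 min room temperature; luminescence read, normalized to controls.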
# HCV inhibitor: qHTS Assay for Inhibitors of Hepatitis C Virus (HCV). Potency, µM (highest dose often 41.8 µM), inactives show at the highest dose activity change, negative = inhibition, usual class: inhibitors. Huh7.5.1 HCVcc-Cre infection, luciferase reporter, 44 h. 340,000 compounds, 3.4% hits; note: potency is the fitted concentration of half-maximal effect; % is set by controls: 0 for no effect and ±100 for the full control effect
#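 Cells (1,000/well) were plated 4 h before compound, then infected with HCVcc-Cre virus (~0.5 moi). After 44 h further culture, infection was read as luciferase luminescence following a 15 min substrate incubation at room temperature.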
# Pf growth 96h: Primary qHTS for delayed death inhibitors of the malarial parasite plastid, 96 hour incubation. Potency, µM (top dose mostly 28.7 µM), for inactives: top-dose activity change, negative = inhibition, hits mostly inhibitors. P. falciparum luciferase reporter growth, 96 h. 320,000 compounds, 6.9% hits; note: potency is the fitted concentration of half-maximal effect; % is set by controls: 0 for no effect and ±100 for the full control effect
#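 96 h incubation, 37 C, 5% CO2, of luciferase-reporter P. falciparum-infected RBCs (2% hematocrit, 0.05% parasitemia final) with test compounds; endpoint luminescence.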
# Cycloheximide cs: Cycloheximide Counterscreen for Small Molecule Inhibitors of Shiga Toxin; max response, %; AID 2314, 2010; 300,000 compounds, 12% hits; cell reporter, cycloheximide protein synthesis inhibition counterscreen; in the data active = max response mostly above about 13%, no sharp cut-off; inactive = mostly below about 14%; note: read at 38.3 µM for the half of the compounds with a filed dose; 0% is about no effect
# Numbers without * were called inactive; ? = inconclusive; . = no result shown; [ ] = remark or other dose. Unless noted, calls come from the whole dose curve; as a rule, active = well fitted inhibition curve with a large enough effect; inconclusive = small, poorly fitted or top-dose-only effect, or another doubt; inactive = no such curve, though single readings can be large or run the other way.
SMILES,Shiga inhibitor,Pf growth 48h,HCMV antiviral,HCV inhibitor,Pf growth 96h,Cycloheximide cs
CCN1C(=O)C2(c3ccccc31)c1c(oc3ccc(C)cc3c1=O)C(=O)N2CCCOC(C)C (stereo not given),.,.,-14.5,.,.,.
CCN1CCN(c2ccc(S(=O)(=O)N3CCCCC3)cc2NC(=O)/C=C/c2ccc(Cl)cc2)CC1,.,.,4.3,31.6µM*,.,.
COCCC(=O)N1CCC(Oc2ccc(C(=O)NC3CCCCC3)cc2)CC1,-1.9,-11.0%,-1.7,14.4%,?,-1.1
CC(C)CNC(=S)NC1CC2CCCC(C1)N2Cc1ccco1 (stereo not given),-18.2,-16.5%,-38.6,11.9%,11.7µM*,-2.5
O=C(C=Cc1cccs1)c1cccs1,.,.,?,-20.1%,.,.
CCn1cc(/C=N\NC(=O)c2csc3ccccc23)c(C)n1,82.3,.,-0.3,-27.6%,-6.5%,44.4*
Cc1ccccc1NC(=O)CC1SC(=O)N(c2ccccc2)C1=O (stereo not given),64.1*,57.1%,17.1,7.9%,.,46.8*
CS(=O)c1ccc(-n2c(=O)n(Cc3ccccc3)c(=O)c3[nH]cnc32)cc1 (stereo not given),-10.4,1.2%,-36.9,-5.9%,0.0%,-2.8
CN(CC(O)COc1ccc(OCC(O)CN(C)C2CCCCC2)cc1)C1CCCCC1 (stereo not given),23.0,?,?,15.8µM*,34.8%,-3.7
Cc1ccc(S(=O)(=O)N(C)C)cc1NC(=O)CSc1nncs1,.,?,-8.2,30.7%,21.3%,.
COc1ccccc1C(O)P(=O)(OC1CCCCC1)OC1CCCCC1 (stereo not given),-8.8,?,-11.6,1.0%,-23.2%,-1.6
O=C(COc1ccccc1)Nc1ccccc1F,.,46.1%,-16.9,25.4%,-21.2%,32.9*
CN(C)C(=O)CCC(=O)N1CCCC(N2CCN(c3cccc(C(F)(F)F)c3)CC2)C1 (stereo not given),-3.8,2.4%,74.1,-7.2%,-29.0%,1.4
Cc1cccc(-c2nc(CCNC(=O)c3ccccc3Br)cs2)c1,.,.,-18.2,.,.,.
CCOc1ccc(N(CC(=O)N2CCN(Cc3ccccc3)CC2)S(C)(=O)=O)cc1,-5.3,-4.8%,8.8,-1.6%,10.0%,-2.1
COc1ccccc1NC(=O)CSc1nc2c(oc3ccccc32)c(=O)n1Cc1ccco1,.,.,-14.0,.,.,.
Cc1c(C(=O)N2CCC(C)CC2)sc2ncnc(N(C)c3ccccc3)c12,19.2,?,-65.9*,?,?,5.0
COc1ccccc1NC(=O)CSc1nc2c(oc3ccccc32)c(=O)n1-c1ccc(C)cc1,.,.,10.9,.,.,.
Cc1nn(-c2ccccc2)c(-n2cccc2)c1C(=O)NCCCN1CCN(c2ccccc2F)CC1,.,.,-6.1,.,.,.
COC(=O)c1cccc(Cn2c(Cl)c(/C=N/NC(=O)c3ccccc3Cl)sc2=O)c1,-8.2,?,8.9,?,4.65µM*,-4.5
O=c1c2c(nc3n1CCCCC3)-c1ccccc1CC21CCCCC1,-0.3,-16.6%,?,13.6%,8.28µM*,1.4
O=C(CCCNS(=O)(=O)c1cccc2nsnc12)NCc1ccccc1,13.3,4.7%,18.4,11.3%,9.28µM*,-0.8
COc1ccccc1NC(=O)CCN1CCC(C(N)=O)CC1,.,.,3.8,.,.,.
N#CC1=C2C=CC=CN2CC1=O,110.5*,155.4%,9.6,13.2%,140.8%,30.4*
CC(=O)Nc1sc(C)c(C)c1C(=O)OCC(=O)N(CC(C)C)c1c(N)n(Cc2ccccc2)c(=O)[nH]c1=O,.,?,-30.9,5.01µM*,?,.
SMILES,Shiga inhibitor,Pf growth 48h,HCMV antiviral,HCV inhibitor,Pf growth 96h,Cycloheximide cs
C/C(=N\Nc1cccc([N+](=O)[O-])c1)c1cc(F)ccc1O,109.0*,27.3%,-26.8,10µM*,44.9%,46.9*
COc1cc2oc3ccccc3c2cc1N(CC(=O)N(C)C)S(=O)(=O)c1ccccc1,-18.6,?,75.9,-19.8%,?,-2.7
O=[N+]([O-])c1ccc(/C=N/Nc2nc(N3CCCC3)nc(N3CCCC3)n2)o1,3.2,.,?,?,10.4µM*,7.2
Cc1ccc(-n2ncc3c(N4CCN(c5ccccc5)CC4)ncnc32)cc1C,.,.,-12.2,.,.,.
CC(c1ccon1)N(C)Cc1cn(Cc2ccccc2)nc1-c1ccc2c(c1)OCO2 (stereo not given),-2.4,?,-22.2,-4.5%,?,-0.7
CN(C)CCCNc1nc(-c2ccccc2)nc2ccccc12,7.4,?,22.1,-19.8%,?,0.4
COc1ccc(CNC(=O)c2ccc(C(C)(C)C)cc2)cc1,91.2*,97.1%,10.6,-21.4%,145.9%,64.4*
O=C(CCCNC(=O)c1ccc(Cl)cc1)Nc1ncccc1O,4.4,?,-6.5,11.1%,8.28µM*,-1.5
Cc1cccc(Cn2cnc3c(nnn3Cc3ccc(Cl)cc3)c2=O)c1,-20.5,?,-11.6,4.1%,4.15µM*,-1.0
O=C(OCn1ncc(Cl)c(Cl)c1=O)c1ccccc1Cl,-10.4,-0.1%,-103.2*,3.98µM*,5.5%,-7.8
COCC(=O)N1[C@@H]2c3cccc(=O)n3C[C@@H]2[C@@H](CO)[C@@H]1C(=O)NCc1ccccc1F,.,.,0.1,.,.,.
COC(=O)/C=C/[C@@H]1CCCN1c1ccc(OC)cc1,.,.,4.8,.,.,.
CCOC(=O)C(CC(C)C)CP(=O)(O)CNC(=O)OCc1ccccc1 (stereo not given),-6.1,0.2%,?,11.2%,7.38µM*,-4.1
C[CH2][Hg][S]c1ccccc1C(=O)O,.,1.9µM*,-95.5*,-61.7%,1.2µM*,.
C[C@@H](C(=O)NC1CCCCC1)N1C(=O)N2CCc3c([nH]c4ccccc34)[C@@]2(C)C1=O,2.7,45.0%,9.9,0.562µM*,?,-3.4
Cc1ccccc1-c1cccc([C@@H]2C[C@H]3[C@H](CON3C)CN2C(=O)C(C)(C)C)c1,.,.,-3.4,1.3%,.,.
COc1ccc2nccnc2c1[N+](=O)[O-],-16.5,39.8%,-20.6,10.9%,30.9%,-0.3
CCCCn1cc(S(=O)(=O)c2ccc(OC)cc2)c(=O)c2cc(F)c(F)cc21,.,.,-21.2,.,.,.
O=C1CSc2ccc(S(=O)(=O)NCc3ccccc3Cl)cc2N1,1.9,13.9%,-60.0*,-15.0%,?,1.6
COc1ccc(CN(CC2CCC(C(=O)O)CC2)C(=S)Nc2cc(C)ccc2C)cc1 (stereo not given),-11.7,24.4%,22.1,-2.9%,53.4%,6.1
CN(C)CCOC(=O)c1ccc(COc2ccccc2Br)o1,2.1,-22.7%[0.00184 µM],1.9,11.7%,29.3%,-5.9
CCOC(=O)C1=C(N)OC2=C(C(=O)CCC2)C12C(=O)N1c3c(ccc(C)c32)C(C)=CC1(C)C (stereo not given),-6.6,?,-2.7,-3.7%,11.7µM*,-1.1
